This note sets out measurements from PubChem BioAssay AID1852 (Sanford-Burnham Center for Chemical Genomics, 2009).

Screen size: about 2,500 compounds; about 1,100 (44%) were called active.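 How the source made its calls: active means inhibition above 50% at 4 µM in the single-point screen; inactive means inhibition of 50% or less.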 So high a share suggests a set chosen from earlier hits. The list shows a part of the results.

One may read the inhibition as the change of the read-out against control, counted positive when it falls.

The assay in a line: TNF-a-driven NF-kB reporter inhibitors, primary screen, selectivity assay for NOD1/NOD2 signaling inhibitor project, cell-based, HEK293T NF-kB-Luc, luminescence (AID 1852). Particulars: TNF-a induced, 14 h, at 4 µM, stronger effect = higher value.
Regarding `O=C(N/N=C/c1ccc(O)cc1O)c1ccncc1`, the inhibition was 28.2% (inactive).

For `COc1ccc(NS(=O)(=O)c2ccc3ccccc3c2)c2ncccc12`, the inhibition is 27.9% (inactive). On to `CC(C)CC(=O)/C(=C\c1ccc(Cl)cc1Cl)n1cncn1`, for which the inhibition is 64.5% (active). Regarding `Cc1ccc(-c2csc3ncnc(Sc4nnc(CN5CCCCCC5=O)o4)c23)cc1`, the inhibition was 93.2% (active). For the compound `O=C(Nc1ccccc1Cl)/C(Cl)=C(\Cl)S(=O)c1ccccc1` (stereo not given), the inhibition is 107% (active). `COc1cc(OC)c(N(C)S(=O)(=O)c2cccc(C(=O)OCC(=O)c3c[nH]c4ccccc34)c2)cc1Cl`: the inhibition was 92.4% (active). In the case of `COc1ccccc1OCc1nnc(SCC(N)=O)n1-c1ccccc1`, the inhibition was 0.9% (inactive). Regarding `COC(=O)CCn1nnc(-c2ccc(C(C)C)cc2)n1`, the inhibition is 71.7% (active). Regarding `COc1ccc(-c2nnc(Sc3nc4ccccc4o3)c3ccccc23)cc1`, the inhibition is -25.6% (inactive). As for `O=C(Nc1cccc(S(=O)(=O)N2CCCCC2)c1)c1ccccc1NS(=O)(=O)c1ccc(F)cc1`, the inhibition is 87% (active). Take `COc1ccc(-c2cn[nH]c2-c2ccc(OCc3ccccc3)cc2O)cc1`: the inhibition is 32.2% (inactive). The figure for `C=CCn1nc([N+](=O)[O-])nc1Sc1cccc2cccnc12` is 95.9% (active); for `O=C(N/N=C/c1ccc([N+](=O)[O-])o1)c1ccccc1NS(=O)(=O)c1cccs1` it is 61.1% (active); for `Cc1nn(-c2ccccc2)c2nc(C(Cl)(Cl)Cl)[nH]c(=O)c12` it is 23.6% (inactive).

For the compound `CN(C(=O)/C=C/c1ccc([N+](=O)[O-])s1)c1ccccc1`, the inhibition was 37.1% (inactive). Consider `Cc1c(C)c2ccc(OCC(=O)Nc3ccc(N4CCC(C)CC4)cc3)cc2oc1=O`, for which the inhibition was 94.7% (active). For `CC1Cc2ccccc2N1C(=S)NC(=O)c1cccc(Br)c1` (stereo not given), the inhibition is 103% (active). In the case of `CCc1nn2cc(C(=O)c3cc(Cl)ccc3O)cnc2c1-c1ccc(F)cc1`, the inhibition is -6% (inactive). Consider `COc1ccc(-n2c(C)c([N+](=O)[O-])c3ccc(O)c(CN(C)C)c32)cc1`, for which the inhibition is 84.4% (active). Turning to `O=C(CCl)Nc1c2c(nn1-c1ccccc1)CSC2`, the inhibition was -6.5% (inactive). With `C/C(=N\NC(=O)c1nnn(-c2nonc2N)c1CN(C)c1ccccc1)c1ccccn1`, the inhibition is -26.2% (inactive).

For the compound `COc1ccc2nc(Nc3nc(C)c(C(C)=O)s3)sc2c1`, the inhibition was -12.9% (inactive). As for `Cc1[nH]n(-c2ccccc2)c(=O)c1/C=N/NC(=O)c1cccc([N+](=O)[O-])c1`, the inhibition was 76.8% (active). The figure for `O=C(N/N=C/c1ccc([N+](=O)[O-])o1)c1ccccc1-n1cccc1` is 45.7% (inactive); for `CNC(=S)N(CCc1c(C)[nH]c2ccc(Cl)cc12)Cc1cc(OC)c(OC)c(OC)c1` it is 36.1% (inactive); for `Cc1ccc(Nc2c([N+](=O)[O-])c(=O)oc3ccccc23)cc1C` it is 6.4% (inactive). Next, `CCCCC(=O)/C=C/n1c(=S)oc2ccccc21`: -6.6% (inactive). The figure for `CC[n+]1ccc(/C=C/c2ccc(N(C)C)cc2)c2ccccc21` is 62.5% (active).

With `Cc1ccc(NC(=S)NC(=O)c2ccc(F)cc2)cc1S(=O)(=O)Nc1cccc(Cl)c1`, the inhibition is 32.5% (inactive).

On to `COc1cc(C(=O)Nc2ccc(-c3nc4cc(C)ccc4o3)c(O)c2)cc(OC)c1OC`, for which the inhibition is 13.8% (inactive). For the compound `O=[N+]([O-])c1ccccc1S(=O)(=O)Nc1cccc2cccnc12`, the inhibition was 35% (inactive). Take `Oc1ccc(N=Nc2ccc3c(c2)OCCO3)c2cccnc12`: the inhibition is 39.5% (inactive).

Turning to `Cc1cc(C(=O)N/N=C/c2cc(Br)cc(Br)c2OC(=O)c2cccc(F)c2)n[nH]1`, the inhibition is 75.2% (active). The figure for `CN(C)CC(CCC(CN(C)C)C(=O)c1ccccc1)C(=O)c1ccccc1` (stereo not given) is 102% (active); for `COc1ccccc1Nc1nc(NCC2CCCO2)c2ccccc2n1` (stereo not given) it is 39.1% (inactive); for `Cc1[nH]n(-c2cccc(Cl)c2)c(=O)c1-c1ccc(Cl)cc1` it is 51.9% (active). The figure for `CCCCCn1c(=O)[nH]c2cc(C(=O)N3CCN(Cc4ccc5c(c4)OCO5)CC3)ccc2c1=O` is 34.6% (inactive); for `COc1ccc(C)cc1NC(=O)CSc1ccc(-c2ccccn2)nn1` it is 82.9% (active); for `COc1ccc(OC)c(CCNC(=O)C(C)n2nc(C)c3c(C)n(-c4ccc(C)cc4)nc3c2=O)c1` (stereo not given) it is 49.3% (inactive). Turning to `COc1ccccc1C(=O)Nc1nc2ccccc2s1`, the inhibition was 65.3% (active). As to `Cc1ccc(NC(=O)CSc2ncnc3ccccc23)cc1S(=O)(=O)N1CCOCC1`, the inhibition is 39.8% (inactive).

Take `O=C(Nc1nnc(-c2ccc3c(c2)CCCC3)o1)c1ccc(Cl)cc1Cl`: the inhibition is 101% (active). `S=C(Nc1ccc(Cl)c(Cl)c1)NC1CCCCC1`: the inhibition was 44.7% (inactive). As to `COc1ccc2nc(Nc3nc4ccc(NC(C)=O)cc4s3)sc2c1`, the inhibition is -14.1% (inactive). For the compound `NC(=S)N=Nc1c(O)n(Cc2ccc(Br)cc2)c2ccccc12`, the inhibition was -15.1% (inactive). On to `CSc1ncccc1C(=O)N1CCN(S(=O)(=O)c2cc(C)ccc2C)CC1`, for which the inhibition was -21.1% (inactive). As to `O=C(COc1ccc(Cl)cc1)Nc1nc(-c2ccncc2)cs1`, the inhibition was 20.3% (inactive). `CCOC(=O)N1CCN(C(=O)c2ccc3c(c2)N(C)C(=O)/C(=C\c2ccc(OCC)c(OC)c2)S3)CC1`: the inhibition was 21.6% (inactive). As to `COc1ccc(N2CCN(C(=O)c3ccc(CNS(=O)(=O)c4ccc(C)cc4)cc3)CC2)cc1`, the inhibition is 35.1% (inactive). For `O=C(/C(=C\c1ccccc1)c1nc2ccccc2[nH]1)c1ccc(Cl)cc1`, the inhibition is 94.9% (active). In the case of `COCCN1CCN(C(=O)c2ccc3nc(Cc4ccc(OC)c(OC)c4)oc3c2)CC1`, the inhibition was 8.5% (inactive). On to `COc1ccc(C2(c3ccc(OC)cc3)NC(=O)N(CC(=O)Nc3ccc(C(N)=O)cc3)C2=O)cc1`, for which the inhibition was 59.3% (active). Next, `O=C(NNC1=C(C(=O)C(F)(F)F)CCC1)c1ccccc1O`: 15% (inactive); `COc1ccc(Nc2cc(Nc3cc(OC)c(OC)c(OC)c3)ncn2)cc1`: 59.9% (active). Next, `Cc1cc(NC(=O)CCS(=O)(=O)c2nc(-c3ccccc3)cc(C(F)(F)F)n2)no1`: 46.7% (inactive); `O=C(Nc1nc2cc3c(cc2s1)OCCO3)C1=COCCO1`: 22.7% (inactive); `CCc1nc(SCC(=O)N2CCN(c3ccccc3)CC2)c2oc3ccccc3c2n1`: 0.6% (inactive). Take `CC(C)(C)OC(=O)NCCc1nnc(S(=O)(=O)Cc2ccc(Cl)cc2Cl)o1`: the inhibition is 45.3% (inactive). `COc1ccc(CC(=O)Nc2ccncc2Cl)cc1`: the inhibition is 54% (active).

For the compound `N#Cc1c(NC(=O)CSc2ncn[nH]2)sc2c1CCCCC2`, the inhibition is 73.9% (active). `O=C(Nc1ccc(N2CCN(C(=O)c3ccc(Cl)cc3)CC2)cc1)c1ccc2c(c1)OCCO2`: the inhibition is 86.8% (active). Consider `O=C(/C(=C/c1cccc(Cl)c1)c1nc2ccccc2[nH]1)c1ccccc1`, for which the inhibition is 31.9% (inactive). As to `COc1cc(OC)c(OC)cc1/C=C/C(=O)c1ccc(NS(=O)(=O)c2ccc(C)cc2)cc1`, the inhibition was 70.3% (active). As for `CCc1cccc(C)c1NS(=O)(=O)c1cccs1`, the inhibition is -2.7% (inactive).

Turning to `CN(C)Cc1c(C(=O)N/N=C/c2cccc(OCc3c(F)cccc3Cl)c2)nnn1-c1nonc1N`, the inhibition is 74% (active).

In the case of `COc1ccc(/C=c2/sc3nc(-c4ccccc4)c(-c4ccccc4)n3c2=O)cc1`, the inhibition was -25.7% (inactive). For `O=c1[nH]c(-c2ccccn2)nc2sc(-c3ccccc3)cc12`, the inhibition was 97.3% (active). `COc1ccc(-n2nnnc2S(=O)(=O)CC(=O)N2CCCCC2)cc1`: the inhibition is 102% (active). For `CCC(C)N(CC(=O)Nc1cccc(C)c1C)C(=O)CCl` (stereo not given), the inhibition is 85.8% (active).

For `Cc1c(Cl)cccc1NC(=S)N=Nc1c(O)n(CN2CCOCC2)c2ccccc12`, the inhibition is 70.8% (active). `O=C(NNC(=O)c1ccccc1OCc1ccc(F)cc1)c1ccccc1O`: the inhibition was 51.1% (active). With `Cc1ccc(OCCn2c(NC(=O)c3ccco3)nc3ccccc32)cc1`, the inhibition is 19.6% (inactive).

Turning to `COC(=O)c1ccc2nc(Nc3nc4ccc(F)cc4s3)sc2c1`, the inhibition was 0% (inactive).

As to `CCc1ccc(C(=O)OCC(=O)c2c(N)n(CC(C)C)c(=O)n(C)c2=O)cc1`, the inhibition was 23.2% (inactive). Consider `COc1ccccc1N(C)S(=O)(=O)c1ccc(C(=O)Nc2ccc(N3CCOCC3)cc2)cc1`, for which the inhibition is 35.4% (inactive).

As to `NC(=S)N/N=C\c1c(OCc2ccccc2Cl)ccc2ccccc12`, the inhibition was 66% (active).

With `O=C(CCl)N1c2ccccc2OCC1c1ccccc1` (stereo not given), the inhibition was 62.2% (active). For `CC1CCN(c2ccc(-c3cccc(NC(=O)C(F)(F)F)c3)nn2)CC1`, the inhibition was -170% (inactive). As to `COc1cc2ncnc(NCCc3ccccc3)c2cc1OC`, the inhibition is 4.6% (inactive). With `CN(C)S(=O)(=O)c1cccc(NC(=O)CSc2cccc3cccnc23)c1`, the inhibition is 100% (active). In the case of `COC(=O)C(=Cc1ccc(OCc2ccc([N+](=O)[O-])cc2)c(OC)c1)C(=O)OC`, the inhibition was 18% (inactive). Next, `CCc1ccc(S(=O)(=O)Nc2cc(SCC(=O)O)c(O)c3ccccc23)cc1`: 8% (inactive); `C/C(=N\NC(=O)c1ccccc1Cl)c1ccccn1`: 97.3% (active); `Cc1ccc(Cc2c(C)c(C#N)c3[nH]c4ccccc4n3c2=O)cc1`: 74.6% (active). For the compound `CCOc1ccc(C(=O)/C=C/c2cc(OC)c(OC)c(OC)c2)cc1`, the inhibition was 9.7% (inactive). Turning to `COc1ccc2c(c1)oc(=O)c1ccccc12`, the inhibition is -18.4% (inactive). Consider `Cc1cc(NC(c2cccnc2)c2ccc3cccnc3c2O)no1` (stereo not given), for which the inhibition was 99.8% (active). On to `Clc1ccc(Nc2ncnc3ccc(Br)cc23)cc1`, for which the inhibition was 49.1% (inactive). Next, `COc1ccccc1NS(=O)(=O)c1cccc(-n2c(O)c(C=Nc3ccccc3C(=O)O)c3ccccc3c2=O)c1`: 69% (active); `Cc1c(OCC(=O)N2CCN(c3ccccc3)CC2)ccc2c3c(c(=O)oc12)CCCC3`: 14.2% (inactive).
